# Granule exo inh – LAMP-1 surface exposure blockers, TALL-104 cells – cell-based, flow cytometry, MLPCN library, primary screen | TALL-104 LAMP-1 surface exposure; cells stimulated with thapsigargin and PMA | inhibition, % at 10 µM | 360,000 compounds, 0.66% hits;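 active = inhibition above about 55%, limit read from the data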
# NOD2-RIPK2 inh – NOD2-RIPK2 binding disruptors in cells, primary screen, fluorescence, CHO cells, BLA complementation; CCF4 ratio; inhibition, % at 4.98 µM; AID 624267, 2012; 360,000 compounds, 0.38% hits; in the data active = inhibition above about 21%;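 note: 0% = vehicle only and 100% = reference blocker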
# ABHD5-PLIN5 inh – ABHD5-PLIN5 interaction inhibitors, primary screen, cell lysate, split luciferase complementation, luminescence; 360,000 compounds, 0.78% hits; Perilipin-5 (Homo sapiens) + 1-acylglycerol-3-phosphate O-acyltransferase ABHD5 (Homo …; Split G. princeps luciferase complementation, 4 h; inhibition, % at 4 µM; AID 602281, 2012;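 active = inhibition above the mean inhibition across every tested compound plus 3 SD, cut at about 22% in these data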;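 note: 0% = DMSO only wells and the 100% control is not disclosed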
# TLR9-MyD88 inh – inhibitors of TLR9-MyD88 association in cells, primary screen, cell-based, CHO, BLA complementation, fluorescence; Toll-like receptor 9 (Homo sapiens) + Myeloid differentiation primary response protein …; CCF4 FRET ratio; inhibition, % at 4.98 µM; 340,000 compounds, 0.21% hits;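 active = inhibition above the mean over all tested compounds plus 3 SD, cut at about 21% in these data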;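 note: 0% = DMSO only wells and 100% = clavulanate BLA inhibitor control wells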
# TLR4-MyD88 BLA – inhibitors of TLR4-MyD88 association in cells, primary screen, cell-based, HeLa CL3-4, BLA complementation, FRET ratio; HeLa CL3-4 TLR4/MyD88 BLA complementation; inhibition, % at 8.4 µM; 200,000 compounds, 0.18% hits; AID 861, 2007; in the data active = inhibition above about 25%;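 note: 0% = vehicle and 100% = reference inhibitor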
# Beta2AR agonist – beta2AR agonists driving receptor internalization, primary screen, cell-based, FAP fluorogen, flow cytometry; Am2.2-beta2AR cells; response, % (concentration not given with the values); 340,000 compounds, 0.43% hits; AID 504454, 2011;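 active = response above a set limit, near 3 SD of response in nonfluorescent compounds, cut at about 42% in these data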
# TLR9-MyD88 cf – TLR9-MyD88 association inhibitors, retest, confirmation, cell-based, CHO, BLA complementation, fluorescence, triplicate | shares compounds with TLR9-MyD88 inh | CCF4 FRET ratio | inhibition, % at 4.98 µM | 680 compounds, 51% hits | AID 540250, 2011;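 active = mean inhibition across three repeats above about 21% taken from the earlier screen, limit read from the data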;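 note: blue over green emission ratio reports constitutive TLR9 MyD88 association via BLA complementation; 0% = DMSO vehicle wells and 100% = clavulanate BLA inhibitor wells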
# BLA counter-1 – beta-lactamase reporter inhibitors in CHO cells, artefact control for TLR9-MyD88 binding inhibitor project, cell-based, fluorescence | inhibition, % at 4.98 µM | shares compounds with TLR9-MyD88 inh | 680 compounds, 7% hits | CHO-BLA cells, CCF4 FRET ratio, BLA reporter;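 active = mean inhibition above a 50% cutoff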;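 note: counterscreen of TLR9-MyD88 hits on CMV-driven BLA in CHO-K1 cells; 0% = DMSO alone and 100% = clavulanate blocking BLA; higher means less blue over green ratio so more BLA blockade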
# TLR9 CHO tox – CHO cell viability loss – luminescence, single concentration, cytotoxicity control for TLR9-MyD88 binding inhibitor project | shares compounds with TLR9-MyD88 inh | TLR9-MyD88 CHO cells cytotoxicity | inhibition, % at 4.98 µM | 680 compounds, 39% hits | AID 588336, 2011; in the data active = inhibition above about 11%
# NOD2 RIPK2 conf – NOD2-RIPK2 binding disruptors, retest, confirmation, fluorescence, CHO cells, BLA complementation, triplicate; shares compounds with NOD2-RIPK2 inh; CCF4 FRET; inhibition, % at 4.98 µM; 1,200 compounds, 70% hits;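 active = mean inhibition across replicates above a set limit taken from the earlier primary screen, cut at about 21% in these data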;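 note: 0% = DMSO-only wells and the high end = clavulanate BLA-blocked wells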
# BLA counter-2 – hits BLA reporter in NOD2-RIPK2 inhibitor counterscreen. inhibition, % at 4.98 µM. CHO BLA reporter, CCF4 FRET ratio. AID 624371. shares compounds with NOD2-RIPK2 inh. 1,200 compounds, 57% hits;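 active = mean inhibition above the low-control mean inhibition plus three low-control SD, cut at about 11% in these data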;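 note: 0% = DMSO only wells and 100% = clavulanate high control wells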
# Active calls of the source: *; nt = no result given. Compounds with a hit are over-represented: about 2% of the library has one in this group of screens.
SMILES,Granule exo inh,NOD2-RIPK2 inh,ABHD5-PLIN5 inh,TLR9-MyD88 inh,TLR4-MyD88 BLA,Beta2AR agonist,TLR9-MyD88 cf,BLA counter-1,TLR9 CHO tox,NOD2 RIPK2 conf,BLA counter-2
O=C1C=CC2(O[C@H](c3ccccc3)[C@@H](c3ccccc3)O2)[C@H](Sc2ccccc2O)C1,102*,92*,94*,40*,nt,42*,38*,23,100*,91*,40*
COc1ccc(C2c3ccc4ccccc4c3Oc3ncn(CCO)c(=N)c32)cc1 (configuration not stated),52,12,8,-11,nt,-2,nt,nt,nt,nt,nt
C=CC[C@H](CC(=O)N(CCO)Cc1ccccc1)C(=O)NCCOC(=O)[C@H](CC=C)CC(=O)OC(C)(C)C,0,-9,0,-13,nt,2,nt,nt,nt,nt,nt
CC1(C(=O)NS(=O)(=O)c2cccc(C#N)c2)CCN1C(=O)c1ccc(C2CCCCC2)cc1 (configuration not stated),1,5,3,nt,nt,nt,nt,nt,nt,nt,nt
O=C(NCCN1C(=O)S/C(=C\c2ccc(Cl)c([N+](=O)[O-])c2)C1=O)C1=COCCO1,8,39*,16,24*,nt,38,11,2,5,63*,-2
O=C(NCc1ccccc1)c1nc(-c2c(F)cccc2F)oc1-c1ccccc1,-2,-7,-9,nt,nt,nt,nt,nt,nt,nt,nt
CCN(CC)c1ccc2c(Cl)c(Br)c(=O)oc2c1,1,95*,6,92*,91*,nt,89*,91*,52*,100*,96*
O=c1oc2ccccc2c(Cl)c1CN1CCCCC1,0,40*,11,23*,-7,1,75*,17,96*,95*,14*
O=C1NCCc2onc(-c3ccc(Br)cc3)c21,-7,3,17,nt,nt,nt,nt,nt,nt,nt,nt
CCCCNC(=O)c1nc(C2CCN(S(=O)(=O)c3ccc(OC(F)(F)F)cc3)CC2)oc1-c1ccccc1,-2,-10,-1,nt,nt,nt,nt,nt,nt,nt,nt
Nc1cccc2c1C(=O)N(CCOc1ccccc1F)C2=O,-4,33*,-9,27*,nt,0,17,22,-4,38*,49*
Cc1cc([N+](=O)[O-])ccc1NC(=O)CSc1nncn1-c1ccccn1,-9,-1,-2,2,nt,-13,nt,nt,nt,nt,nt
COc1cccc(COC(=O)CSCC(=O)Nc2ccc(C)cc2)c1OC,0,-13,1,-9,nt,nt,nt,nt,nt,nt,nt
Nc1ccc2nc(-c3ccccc3)cnc2c1,11,44*,-14,39*,nt,-43,30*,34,-2,57*,63*
CCCCNc1c(-c2ccc(F)cc2)nc2nc(C)cc(C)n12,-5,-6,7,nt,nt,nt,nt,nt,nt,nt,nt
